Among all 1,200 compounds or so, about 290 (24%) were called active. Another 3% or so got no clear call; they are omitted.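 How the source made its calls: active means compounds lowering cell viability signal with fitted half-maximal concentration at most ten times their highest tested concentration; inconclusive means flat fit with 30 to 70% signal loss, or poor fit; inactive means the rest.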 The list is a sample of the results. Results with a measured potency or affinity are listed apart.
test: HEK293T cell viability reduction, dose response, cytotoxicity control for LMP1 NF-kB inhibitor project, CellTiter-Glo luminescence, cherry-picks (AID 504861); conditions: CellTiter-Glo ATP luminescence, 48 h; series mostly up to 26 µM; activity change, negative = cytotoxicity: at the top concentration

SMILES | activity change, negative = cytotoxicity
Cc1ccc(NC(=S)NCc2cccs2)cc1 | 6.68% (inactive)
O=C(Nc1cccc(Cl)c1)Nc1cccc(C(=O)O)c1 | 4.19% (inactive)
S=C(NN=C1C2CC3CC(C2)CC1C3)Nc1ccccc1 | 7.44% (inactive)
Cc1ccc(NC(=O)C(=O)Nc2ccccn2)cc1 | -1.38% (inactive)
CNC1(C)[C@H]2CC[C@H](C2)C1(C)C (some centres undefined) | -0.979% (inactive)
CC(=O)c1cccc(NC(=O)Nc2ccc(C(=O)N3CCOCC3)cc2)c1 | -7.4% (inactive)
CCCCCc1ccc(-c2ccc(/C=C/C(=O)O)cc2)nc1 | -2.31% (inactive)
COc1ccc(-c2nc(C)ncc2-c2ccccc2)c(O)c1 | -3.21% (inactive)
Cc1ccc(N(Cc2cc3ccccc3[nH]c2=O)C(=O)c2ccco2)c(C)c1 | 7.35% (inactive)
O=C(O)c1cccc(Nc2ccnc(Nc3cccc(C(=O)O)c3)n2)c1 | -5.64% (inactive)
CCN(C(=O)CSc1nnc(Nc2cccc(C)c2C)s1)C1CCS(=O)(=O)C1 (centres undefined) | 15.3% (inactive)
COc1ccc(-c2nc(CN3CCC(C(=O)N4CCOCC4)CC3)c(C)o2)cc1C | -0.49% (inactive)
Cc1cc(C)c2sc(NC(=O)C3CC3)nc2c1 | 4.24% (inactive)
CCOC(=O)Oc1c(OC)cc(C(=O)O[C@@H]2C[C@@H]3CN4CCc5c([nH]c6cc(OC)ccc56)[C@H]4C[C@@H]3[C@H](C(=O)OC)[C@H]2OC)cc1OC | -5.9% (inactive)
Nc1ccn([C@@H]2O[C@H](CO)[C@@H](O)[C@@H]2O)c(=O)n1 | 0.472% (inactive)
Cc1cc(N2CCCC2=O)cc(C)c1S(=O)(=O)Nc1c(C)nn(C)c1C | 1.46% (inactive)
Cn1cccc1-c1cc(C(=O)N2CCc3c([nH]c4ccccc34)C2c2ccccn2)[nH]n1 (centres undefined) | -10.6% (inactive)
COc1ccc(-c2oc3ncnc(NCCN4CCOCC4)c3c2-c2ccc(OC)cc2)cc1 | 2.98% (inactive)
CSc1nc(C)nc2c1c(=O)n(C)c(=O)n2C | 8.38% (inactive)
Cc1ccc(/C=C/c2nc3ccccc3s2)s1 | -11.8% (inactive)
Cn1cc(CC(=O)NCCCN2CCCC2)c2ccccc21 | 3.13% (inactive)
CCc1cc(Cl)c(OC)c(C(=O)NC[C@@H]2CCCN2CC)c1O | -6.38% (inactive)
c1ccc2c3c([nH]c2c1)C(C1CCCCC1)N(Cc1ncc[nH]1)CC3 (centres undefined) | 1.16% (inactive)

SMILES | activity change, negative = cytotoxicity
Cc1ccc(C(=O)Nc2sc(Cc3ccc4c(c3)OCO4)c(C)c2C(N)=O)cc1 | 6.6% (inactive)
O=C(Nc1ccc(N2CCOCC2)cc1)c1cnccn1 | 1.13% (inactive)
CCN(CC)c1ccc(NC(=O)c2cccc(F)c2)c(C)c1 | 1.9% (inactive)
Cn1ncc(Cl)c1C(=O)NC1CCCC1 | 7.6% (inactive)
COc1ccccc1N1CCN(CCCNC(=O)C2CCCN(c3ncnc4c3nc3n4CCCCC3)C2)CC1 (centres undefined) | -8.21% (inactive)
CNC(=O)c1[nH]cnc1C(=O)N[C@@H](CCCCNC(=O)OC(C)(C)C)C(=O)OC(C)(C)C | 1.6% (inactive)
CCOC(=O)c1c(-n2cccc2)sc2c1CCCC2=O | 7.85% (inactive)
Cc1ccccc1C(=O)c1c[nH]c(C(=O)NCc2ccco2)c1 | 12.1% (inactive)
O=c1c2cnn(-c3ccccc3)c2nc(-c2cccs2)n1-c1ccc(Cl)cc1 | -3.75% (inactive)
Cc1ccc(OCC(=O)NNC(=S)NC(=O)C2CCCCC2)c(C)c1 | -1.86% (inactive)
N#Cc1c(NC(=O)CCCC(=O)O)sc2c1CCCCC2 | 7.69% (inactive)
COC(=O)CCNc1ccc2c(c1)OCCO2 | -7.17% (inactive)
COc1ccc(C(=O)OCC(=O)c2c[nH]c3ccccc23)cc1OC | 0.68% (inactive)
Clc1ccc(-c2nnc(NC3=NCCCCC3)o2)cc1 | -3.14% (inactive)
O=C(O)c1ccc(-n2cncn2)c([N+](=O)[O-])c1 | 0.957% (inactive)
CN(C)c1ccnc2sc(C(N)=O)c(N)c12 | 2.86% (inactive)
Cc1ccc(CNC(=O)C2CCN(S(=O)(=O)c3c(C)noc3/C=C/c3ccco3)CC2)cc1 | 2.54% (inactive)
Cc1nc(N)nc(SCc2ccc([N+](=O)[O-])cc2)c1N | 11.7% (inactive)
COc1cc(/C=N/NC(=O)c2cccc(S(=O)(=O)N3CCOCC3)c2)cc(OC)c1O | -1.07% (inactive)
COc1cc(C(=O)Oc2ccccc2/C=N/NC(=O)c2ccc(C)c(Cl)c2)cc(OC)c1OC | 2.62% (inactive)
CCCCCC(=O)NC(=S)Nc1ccc(Br)cc1C | 5.46% (inactive)
O=C(N/N=C/c1cccc(O)c1)c1ccc2c(c1)OCCO2 | 1.25% (inactive)
Cc1cccc(C)c1NC(=O)CN(C)C(=O)c1ccc(-c2cccc(C(F)(F)F)c2)o1 | -5.78% (inactive)

SMILES | activity change, negative = cytotoxicity
COCCNC(=O)C(=O)NCC1OCCN1C(=O)c1ccc(Cl)cc1 (centres undefined) | 8.08% (inactive)
COC(=O)c1ccc(/C=C(/NC(=O)c2ccccc2)C(=O)N2CCOCC2)cc1 | 1.26% (inactive)
Cc1ccc(N=c2c([N+](=O)[O-])nn(-c3ccc4c(c3)OCCO4)n2O)cc1F | 23.8% (inactive)
COc1ccc(C(=O)NC(=S)NNC(=O)c2ccc3ccccc3n2)cc1 | 1.74% (inactive)
CC(=O)Nc1ccc(OCC(O)CNC(C)C)cc1 (centres undefined) | 5.57% (inactive)
COc1ccc(-c2cnc(NCc3cc4c(cc3[N+](=O)[O-])OCO4)n2C)cc1 | 6.75% (inactive)
Cc1ccc(-n2c(C)c([N+](=O)[O-])c3ccc(O)c(CN(C)C)c32)cc1 | -4.92% (inactive)
O=C(Nc1ncccc1O)c1ccc(S(=O)(=O)NCc2ccco2)cc1 | -2.08% (inactive)
O=C(/C=C/Nc1ccc(Br)cc1F)c1ccccc1 | -4.86% (inactive)
CC(=O)c1c(C)[nH]c(C(=O)Nc2ccc(C)cn2)c1C | 5.29% (inactive)
COc1ccccc1C=NN=Cc1ccccc1O | 5.09% (inactive)
Cc1ccsc1/C=N/NC(=O)c1ccc2c(c1)OCCO2 | -4.75% (inactive)
CN(C)c1cccc(C(=O)N/N=C/c2ccccc2F)c1 | -0.047% (inactive)
CCc1nnc(NC(=O)c2ccc(S(=O)(=O)N3CCOCC3)cc2)s1 | 5.76% (inactive)
CCCn1c(C)cc(C(=O)COC(=O)c2ccc[nH]c2=O)c1C | 3.28% (inactive)
CCn1c2ccccc2c2cc(/C=C(/C#N)C(N)=S)ccc21 | -9.81% (inactive)
Oc1c(N=NC(=S)Nc2ccccc2F)c2ccccc2n1Cc1cccc(Cl)c1 | 2.68% (inactive)
COC(=O)C1=C(C)N(c2cc(C)cc(C)c2)/C(=C/c2ccc(O)cc2)C1=O | 0.245% (inactive)
COC(=O)/C=C/C(=O)Nc1cccc(C(F)(F)F)c1 | 9.97% (inactive)
O=C(CN1CCN(S(=O)(=O)c2ccc(F)cc2)CC1)Nc1cccc(C(F)(F)F)c1 | 3.31% (inactive)
CCOc1ccc(C(=O)Nc2nnc(SCC(=O)NCC3CCCO3)s2)cc1 (centres undefined) | 10.5% (inactive)
CN=C1S/C(=C\c2ccc(O)c(Br)c2)C(=O)N1C | 6.54% (inactive)
CC(=O)O[C@H]1CC[C@@]2(C)C(=CC[C@H]3[C@@H]4CC[C@H](C(C)=O)[C@@]4(C)CC[C@@H]32)C1 | -0.254% (inactive)
